# Measured values as given in PubChem BioAssay (NCI).
# About 79,000 compounds went through this panel and 15% of them were active in at least one assay; those are over-represented in the sample as a whole. Activity calls are given as the source filed them. Rule as the data show it: active = growth inhibition above about 70%; inactive = the rest.
# Assay: NCI Yeast Anticancer Drug Screen. Data for the sgs1 mgt1 strain (AID 161);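 also: 0% = growth of cultures given vehicle only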
# Conditions: S. cerevisiae sgs1 mgt1 strain, at 50.0 µM, hits give high values
# Outline: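 Yeast cells carrying a defined DNA-repair defect were exposed to test compounds. Growth inhibition was measured relative to vehicle-treated controls.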
row,SMILES,growth inhibition
1,CC(=O)Oc1ccccc1C(=O)/C=C/c1ccccc1,11.6% (inactive)
2,CN(C)C(=S)/N=c1\ssc(=S)n1-c1ccccc1,-13.1% (inactive)
3,CCOC(=O)C(NS(=O)(=O)c1ccccc1)(C(F)(F)F)P(=O)(OCC(C)C)OCC(C)C (configuration not stated),96.2% (active)
4,CC(C)Nc1nc(NC(C)C)c2cnn(-c3ccccc3)c2n1,98.5% (active)
5,CCCCCCCCC1(OCCCS(=O)(=O)O)COc2ccccc2OCCOCCOc2ccccc2OC1,97.9% (active)
6,Oc1ccc2c(c1)Cc1ccccc1-2,53% (inactive)
7,CCOC(=O)N1C2C=CC(=O)C(C=C2)N1C(=O)OCC (configuration not stated),85.1% (active)
8,CC(=O)OCc1ccc2c(c1)C(O)NC(=O)O2 (configuration not stated),51.8% (inactive)
9,CC(C)=CCc1ccc(O)cc1,-24.1% (inactive)
10,CCCCCCCCC(=O)Cl,77.5% (active)
11,O=S1(=O)C(C(O)(c2ccccc2)c2ccccc2)CCCN1c1ccccc1 (configuration not stated),70.5% (active)
12,CCCCCCCCCCCCNCC(=O)O,74.5% (active)
13,CC(C)=CCc1c2c(c(O)c3c(=O)c(-c4ccc(O)cc4O)coc13)C=CC(C)(C)O2,85.9% (active)
14,O=C(CCC(O)(c1ccccc1)c1ccccc1)c1ccccc1,13.2% (inactive)
15,CS(=O)(=O)OCCN(CCOS(C)(=O)=O)c1ccc(C=Nc2ccc(-c3csc(-c4ccc(Br)cc4)n3)cc2)cc1,94.2% (active)
16,O=P(O)(CN1CCN(CP(=O)(O)c2ccccc2)CCN(CP(=O)(O)c2ccccc2)CC1)c1ccccc1,85% (active)
17,CC(C)c1ccc2c(c1)CCC1C(C)(CN)CCCC21C (configuration not stated),99.5% (active)
